HSF-1 act – increases HSF-1 driven luciferase reporter signal; NIH3T3-HGL HSF-1 luciferase reporter, MG132, 8 h; 100% = twice DMSO control signal; activation, % at 9 µM; 1.7% of 300,000 active; AID 504408;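 active means mean replicate activation of at least 50% with a set share of replicates each reaching 50%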
L929 necroptosis – L929 zVAD cell death inhibition; L929 zVAD necroptosis rescue, ATP luminescence, 24 h; with zVAD 60 µM; viability rescue, % at 10 µM; 0.38% of 220,000 active; AID 1377;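 active means activation, scaled between plate controls, above about 75%, limit read from the data; inactive means activation under that limit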
TNF death inh – inhibitors of TNF-alpha induced necroptosis in Jurkat FADD-/- cells. activation (protection from cell death), % at 10 µM. Jurkat FADD-/- TNF necroptosis rescue, ATP luminescence, 24 h; 0 = TNF only, 100 = no-TNF cells. AID 463075. 0.068% of 220,000 active;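 active means activation, meaning protection from cell death, of at least 50% relative to plate controls; inactive means activation below 50%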;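 further: necroptosis triggered by 40 ng/mL TNF-alpha added together with compound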
Hsp70 act – switches on Hsp70 transcription. HeLa Hsp70 promoter luciferase reporter, luminescence; scaled: vehicle 0, proteasome-inhibitor control 100%. activation, % at 10 µM. 0.04% of 200,000 active;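 active means activation above the mean across all tested compounds plus 3 SD, cutoff set per campaign, cut at about 5.5% in these data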
Each line names hits and unclear results; the compound was inactive in the other large screens. In the library only some 1.9% were active in any assay of this set; here they are far more common.

C#Cc1ccc2c(c1)COc1c3ccccc3nn1-2	HSF-1 act 61.4 (no result: L929 necroptosis, TNF death inh, Hsp70 act)
COc1ccc(-c2nnc(-c3ccc(C)cc3)o2)cc1	HSF-1 act 53 (no result: L929 necroptosis, TNF death inh, Hsp70 act)
Fc1ccccc1CSc1nnc(-c2ccccc2)o1	none
CC1(C)Cc2nc(NCCN3CCOCC3)c(C#N)cc2CO1	HSF-1 act 102.6
CCCc1nnc(NC(=O)C23CC4CC(CC(C4)C2)C3)s1	none (no result: L929 necroptosis, TNF death inh, Hsp70 act)
CCCN1CCN(C(=O)C(NC(=O)c2ccco2)C(C)C)CC1 (centres undefined)	none (no result: L929 necroptosis, TNF death inh, Hsp70 act)
Cc1ccc(C2=C(c3ccc([N+](=O)[O-])cc3)C(=O)OC2)cc1C	none
CCn1c(SCc2nc3ccccc3s2)nc2cc(S(=O)(=O)N3CCOCC3)ccc21	HSF-1 act 69.3 (no result: L929 necroptosis, TNF death inh, Hsp70 act)
CCOC(=O)C1=C(c2ccccc2)NC(=O)NC1c1cc(Br)c(O)c(OC)c1 (centres undefined)	HSF-1 act 79
Cn1c(CCC(=O)OCC(=O)Nc2ccc(Oc3ccccc3)cc2)nc(=O)c2ccccc21	HSF-1 act 55.3 (no result: L929 necroptosis)
C=CCn1c(O)c(C2=c3ccccc3=NC2=O)s/c1=N/c1nccs1	none
COc1cccc(-c2nnc(-c3ccco3)o2)c1	HSF-1 act 73.7
COc1ccc(CNC(=O)CCC(=O)Nc2nnc(CC(C)C)s2)cc1	none (no result: Hsp70 act)
COc1ccc2[nH]c(C)c(CCNc3ccc(C(F)(F)F)cc3[N+](=O)[O-])c2c1	HSF-1 act 61
Cc1ccc2c(c1)c(C1=c3ccccc3=NC1=O)c(O)n2C	HSF-1 act 194.6 (no result: L929 necroptosis, TNF death inh, Hsp70 act)
Cn1c(CNc2ccccc2O)nc2ccccc21	HSF-1 act 80
Cc1ccnc(NC(=O)Nc2ccc(F)cc2)c1	HSF-1 act 61.3
CCOC(=O)C(C)Sc1ccc2nnc(CCNS(=O)(=O)c3ccccc3)n2n1 (centres undefined)	none
Nc1sc(-c2ccccc2)cc1-c1n[nH]c(=S)n1C1CCCCC1	HSF-1 act 84.4 (no result: Hsp70 act)
NC(=O)C1CCN(C2=C(Cl)C(=O)c3ccccc3C2=O)CC1	HSF-1 act 75
N#Cc1cc(Oc2cccc3cccnc23)c(-n2nnc3ccccc32)cc1C#N	HSF-1 act 211
N/C(=N\OC(=O)c1ccco1)c1ccc(Br)cc1	none
COc1ccccc1-c1nc(S(=O)(=O)c2ccccc2)c(N2CCCCC2)o1	HSF-1 act 52 (no result: L929 necroptosis, TNF death inh, Hsp70 act)
O=C(N/N=C/c1ccccc1Cl)c1ccc(F)cc1	HSF-1 act 55.8
CC(=O)N1c2ccc3ccccc3c2C(C)CC12CCCCC2 (centres undefined)	none
O=C(O)CSc1nc2ccccc2nc1Cc1ccccc1F	HSF-1 act 53.5 (no result: L929 necroptosis, TNF death inh, Hsp70 act)
O=C(Cc1sc(Nc2ccccc2)nc1-c1ccccc1)NCc1ccccc1	HSF-1 act 59.9
Cc1cc2c(ncn2C)c(NS(=O)(=O)c2cc(Cl)ccc2Cl)c1C	HSF-1 act 140.1
COc1ccc(N2C(=NC(=O)C3CCCO3)SC3CS(=O)(=O)CC32)cc1 (centres undefined)	none (no result: L929 necroptosis, TNF death inh, Hsp70 act)
CCOC(=O)N1CCC(NCc2c(C(=O)N(C)Cc3ccccc3)nc3ccccn23)CC1	none
Cc1cc2c(ncn2C)c(NS(=O)(=O)c2ccccc2Cl)c1C	none
O=C(NC1CCCCCC1)C1CCN(S(=O)(=O)c2ccccc2)CC1	HSF-1 act 55.3
Cc1ccc(C)c(NC(=O)C2CC(O)CN2C(=O)OCc2ccccc2)c1 (centres undefined)	none
CCCc1cc(=O)n2nc(N3CCC(C(=O)Nc4cccc(C(C)=O)c4)CC3)sc2n1	none (no result: L929 necroptosis, TNF death inh, Hsp70 act)
N/C(=N/OC(=O)c1ccccc1Cl)c1ncc([N+](=O)[O-])s1	HSF-1 act 179.4 (no result: Hsp70 act)
O=C(O)c1ccc(S(=O)(=O)Nc2cccc(CP(=O)(c3ccccc3)c3ccccc3)c2)cc1	none (no result: Hsp70 act)
O=C(Nc1ccc(F)cc1)c1ccccc1	HSF-1 act 64.6
O=C(CSC(=S)N1CCSCC1)c1ccc(Cl)cc1	none
CCN(CC)S(=O)(=O)c1ccc2c(c1)nc(SCC(=O)NC1CC1)n2-c1ccccc1OC	HSF-1 act 56.2
CN(C)c1ccc(/C=C/C(=O)c2cc(Cl)ccc2O)cc1	none (no result: Hsp70 act)
COc1ccc(/C=C/C(=O)Nc2cc(C)nn2-c2nc3ccccc3[nH]2)cc1	HSF-1 act 190
O=C(NCc1cccnc1)C(=O)NCC(c1ccco1)N1CCN(c2ccccc2)CC1 (centres undefined)	HSF-1 act 80
Cc1ccnc(NC(=O)CNC(=O)c2sc3ccccc3c2Cl)c1	none (no result: L929 necroptosis, TNF death inh, Hsp70 act)
COc1ccccc1CNC(=O)[C@@H]1CCCN1S(=O)(=O)c1ccccc1F	none (no result: L929 necroptosis, TNF death inh, Hsp70 act)
COc1ccc(-c2nc(-c3ccc(Br)o3)no2)cc1OC	HSF-1 act 57
O=C(OC1CCOC1=O)c1cc(Cl)ccc1[N+](=O)[O-] (centres undefined)	HSF-1 act 58.3 (no result: L929 necroptosis, TNF death inh, Hsp70 act)
COC(=O)C1CCN(S(=O)(=O)c2cc3c4c(c2)CCN4C(=O)CC3)CC1	none (no result: L929 necroptosis, TNF death inh, Hsp70 act)
O=c1c(Cl)c(Cl)cnn1Cc1nnc(-c2ccc(Cl)cc2)o1	none
Cc1cc(NC(=O)C2CCN(C(=O)c3ccco3)CC2)ccc1Br	none (no result: L929 necroptosis, TNF death inh, Hsp70 act)
O=C(N/C(=C/c1ccc([N+](=O)[O-])cc1)C(=O)N1CCOCC1)c1ccco1	none (no result: L929 necroptosis, TNF death inh, Hsp70 act)
Cn1cc(C(=O)N/N=C/C(Br)=C\c2ccccc2)ccc1=O	HSF-1 act 87.1
O=C(CCNC(=O)C1CCN(S(=O)(=O)c2ccc(F)cc2)CC1)NCCc1ccc(Cl)cc1	none (no result: L929 necroptosis, TNF death inh, Hsp70 act)
CNC(=O)Cn1nc(-c2ccc(C)c(S(=O)(=O)N(C)C)c2)c2ccccc2c1=O	none
O=C(Nc1ccccc1-c1nc2ccccc2s1)C1=COCCO1	none
O=C1CSC(c2ccccc2)N1Cc1ccccc1 (centres undefined)	none (no result: L929 necroptosis, TNF death inh, Hsp70 act)
Cc1ccc(-c2nc(-c3ccncc3)no2)cc1Cl	none (no result: L929 necroptosis, TNF death inh, Hsp70 act)
COc1ccc(CCN(C)Cc2c(O)ccc3cc(Br)ccc23)cc1OC	HSF-1 act 204 (no result: L929 necroptosis, TNF death inh, Hsp70 act)
O=C(NC1CCN(S(=O)(=O)c2ccccc2)CC1)C1CCCCC1	none
Nc1cc(-c2ccco2)no1	HSF-1 act 71.9
Cn1c(CCCOc2ccc(Cl)cc2Cl)nnc1SCC(=O)Nc1cccc(F)c1	HSF-1 act 53.9
O=C(OCc1ccccc1)C1CCCN1C(=O)c1ccccc1[N+](=O)[O-] (centres undefined)	none
S=c1[nH]nc(-c2ccncc2)n1/N=C/c1cccc(Cl)c1	none (no result: Hsp70 act)
COc1ccc(-c2nnc(SC(C)C(=O)NNC(=O)c3ccc(C)cc3)o2)cc1 (centres undefined)	none
COc1ccc2c(-c3cc4ccc(OCc5ccc(F)cc5)cc4oc3=O)cc(=O)oc2c1	none
O=S(=O)(c1ccc(F)cc1)c1nc(-c2ccccc2F)oc1N1CCCCC1	none
c1ccc(CSc2nnc(-c3ccncc3)o2)cc1	none
O=C(COC(=O)CCc1nc2ccccc2s1)Nc1nc(-c2ccccc2)cs1	none
CCn1c(CSc2nc3ccccc3s2)nc2ccccc21	HSF-1 act 76
COc1ccc(C(=O)/C=C/Nc2ccccn2)c(OC)c1	HSF-1 act 74 (no result: Hsp70 act)
Cc1cccn2c(CNCCc3ccco3)c(C(=O)N3CCOCC3)nc12	none (no result: L929 necroptosis, TNF death inh, Hsp70 act)
